Measurements published in PubChem BioAssay (NCATS).
Inconclusive results are not listed. A call without a number means that no potency is given here. Unmarked numbers belong to inactive results. Activity calls are given as the source filed them. The call rests on the fitted dose curve; in most records, active means well fitted curve in the direction sought with a large enough effect; inconclusive means small, poorly fitted or top-dose-only effect, or another doubt; inactive means no such curve, though single readings can be large; an effect the other way counts as inactive or inconclusive. *1 amine or outer side, *2 acyl side, *3 side chain or, on linkers, in order; H or OH if unused. Where a SMILES comes first, the peptide text is derived from it. Bridges are numbered along the chain shown (N, C = ends). X6 = O=C(CCC[*:2])[*:1]

Tests used:
[1] = Primary qHTS for inhibitors of nuclear receptor binding SET domain protein 2 (NSD2) in an isogenic RCH-ACV NSD2 p.E1099K mutant (9B) (AID 1645876)
[2] = Primary qHTS for inhibitors of nuclear receptor binding SET domain protein 2 (NSD2) in an RCH-ACV wild type WT cells (2C) (AID 1645877)
Further: nearly all actives have a fitted effect of over 70% in size.

Structure (SMILES)	Potency [1]	Potency [2]	activity change, negative = viability loss [1]	activity change, negative = cell killing [2]
C=C1CC2[C@]3(C)C(=C(O)C(=O)[C@@]2(C)[C@]2(C(=O)OC)C(=O)C(C)OC(=O)[C@@]12C)C(C)(C)C(=O)CC3O (stereo partly drawn)	inactive	inactive		
COc1c2c(c(C)c3c1C(=O)OC3)OC1(C)CC(O)C3(O)C(C)(C)OC(=O)CCC3(C)C1C2 (stereo not drawn)	inactive	inactive		
O=C(O)Cc1nn(Cc2nc3cc(C(F)(F)F)ccc3s2)c(=O)c2nccnc12	inactive	inactive		
C=CC1(C)CC2=CCC3C(C)(C(=O)O)CCCC3(C)C2CC1OC(C)=O (stereo not drawn)	inactive	inactive		
COC(=O)C1(Cc2ccc(O)cc2)OC(=O)C(OC)=C1c1ccc(O)cc1 (stereo not drawn)	inactive	inactive		
C/C=C(\C)C(=O)O[C@@H](C)[C@H]1CC[C@]2(O)C3CCC4C[C@@H](OC5CC(OC)C(OC6CC(OC)C(OC7CC(OC)C(OC8OC(C)C(OC9OC(CO)C(O)C(O)C9O)C(OC)C8O)C(C)O7)C(C)O6)C(C)O5)CC[C@]4(C)C3[C@H](O)[C@@H](O)[C@]12C (stereo partly drawn)			-6.35% [at 9.23 µM]	-1.09% [at 9.23 µM]
C=CCc1ccc(O[C@@H]2O[C@H](CO[C@@H]3O[C@@H](C)[C@H](O)[C@@H](O)[C@H]3O)[C@@H](O)[C@H](O)[C@H]2O)cc1	inactive	inactive		
CC(C)C(C#N)O[C@@H]1O[C@H](CO[C@@H]2OC[C@](O)(CO)[C@H]2O)[C@@H](O)[C@H](O)[C@H]1O (stereo partly drawn)	inactive	inactive		
CC(=O)OC1C(O)C(C)=C(CCC(C)CC(=O)O)C2(C)CCCC(C)(C)C12 (stereo not drawn)	inactive	inactive		
CC1CCC2C(C(=O)O)=CC3C(O)C(C)(C)CC123 (stereo not drawn)	inactive	inactive		
C[C@@H]1C/C=C/C=C\C=C\C=C\[C@H](O[C@@H]2O[C@H](C)[C@@H](O)[C@H](N)[C@@H]2O)C[C@@H]2O[C@](O)(C[C@@H](O)C[C@H]3O[C@@H]3/C=C/C(=O)O1)C[C@H](O)[C@H]2C(=O)O	inactive	inactive		
O=C(OCc1cccc(O)c1O[C@@H]1O[C@H](CO)[C@@H](O)[C@H](O)[C@H]1O)C1(O)C(=O)C2C=CC1C1C=CC(=O)C(O)(C(=O)OCc3cccc(O)c3O[C@@H]3O[C@H](CO)[C@@H](O)[C@H](O)[C@H]3O)C21 (stereo partly drawn)			-9.51% [at 9.23 µM]	-22.5% [at 9.23 µM]
COc1ccc(C2=CC(=O)OC2Cc2ccc(O)cc2)c(O)c1 (stereo not drawn)	inactive	inactive		
COC(=O)[C@@H]1C2CC3c4[nH]c5ccccc5c4CCN3CC2CC[C@@H]1O (stereo partly drawn)	inactive	inactive		
COc1cc(/C=C/C(=O)OC[C@H]2O[C@H](O[C@]3(CO)O[C@H](CO)[C@@H](O)[C@@H]3O)[C@H](O)[C@@H](O)[C@@H]2O)cc(OC)c1O	inactive	inactive		
C[C@@H]1O[C@@H](O[C@H]2[C@H](O[C@H]3[C@H](O[C@H]4CC[C@@]5(C)C(CC[C@]6(C)C5CC=C5[C@@H]7CC(C)(C(=O)O)C[C@@H](O)[C@]7(C)CC[C@]56C)[C@@]4(C)CO)O[C@H](C(=O)O)[C@@H](O)[C@@H]3O)O[C@H](CO)[C@H](O)[C@@H]2O)[C@H](O)[C@H](O)[C@H]1O (stereo partly drawn)			-4.48% [at 9.23 µM]	-5.72% [at 9.23 µM]
O=C(O)c1cc(O[C@@H]2O[C@H](CO[C@@H]3OC[C@@H](O)[C@H](O)[C@H]3O)[C@@H](O)[C@H](O)[C@H]2O)c2ccccc2c1O	inactive	inactive		
CC1OC(OC2C(CO)OC(OCC3OC(OC(=O)C45CCC(C)(C)CC4C4=CCC6C7(C)CCC(OC8OC(C(=O)O)C(O)C(OC9OC(CO)C(O)C(O)C9O)C8O)C(C)(C)C7CCC6(C)C4(C)CC5)C(O)C(O)C3O)C(O)C2O)C(O)C(O)C1O (stereo not drawn)			0.172% [at 9.23 µM]	-4.23% [at 9.23 µM]
COC(=O)c1ccc(O[C@@H]2O[C@H](CO)[C@@H](O)[C@H](O)[C@H]2O)c(OC)c1	inactive	inactive		
COc1ccc(/C=C/C(=O)O[C@H]2[C@@H]3C=CO[C@@H](O[C@@H]4O[C@H](CO)[C@@H](O)[C@H](O)[C@H]4O)[C@@H]3[C@@]3(CO)O[C@@H]23)cc1O	inactive	inactive		
COc1cc([C@H]2OC[C@@H]3[C@@H](c4ccc(O[C@@H]5O[C@H](CO)[C@@H](O)[C@H](O)[C@H]5O)c(OC)c4)OC[C@]23O)ccc1O	inactive	inactive		
CC[C@H]1OC(=O)[C@H](C)[C@@H](O[C@H]2C[C@@](C)(OC)[C@@H](O)[C@H](C)O2)[C@H](C)[C@@H](O[C@@H]2O[C@H](C)C[C@H](N(C)C)[C@H]2O)[C@@](C)(O)C[C@@H](C)[C@@H]2N[C@@H](COCCOC)OC([C@H]2C)[C@]1(C)O	inactive	inactive		
CC[C@H](C)[C@@H]1NC(=O)[C@H](Cc2ccc(OC)cc2)NC(=O)CCCSC[C@@H](C(=O)N2CCC[C@H]2C(=O)N[C@@H](CC(C)C)C(=O)NCC(N)=O)NC(=O)[C@H](CC(N)=O)NC(=O)[C@H](CCC(N)=O)NC1=O (Y(Me)IQNCPLG-NH2; linker N-5 via X6)	inactive	inactive		
O=C(c1ccc(NS(=O)(=O)c2cccc3cccnc23)cc1)N1CCN(CC2CC2)CC1	inactive	inactive		
